Marburg entry inh = qHTS for inhibitors of binding or entry into cells for Marburg Virus. Marburg virus pseudotyped entry inhibition, cell reporter. Potency, µM (top dose mostly 37.8 µM), for inactives: at the highest dose activity change, negative = inhibition, most hits filed as inhibitors. hit rate 1.8% among 300,000; calls by dose curve; tested in HEK293 cells; note: potency is the fitted concentration of half-maximal effect; % is set by controls: 0 for no effect and ±100 for the full control effect
Shiga toxin inh = A qHTS for Small Molecule Inhibitors of Shiga Toxin; inhibition, % at 38.7 µM; Vero cells, Shiga toxin protein synthesis inhibition reporter; hit rate 9.2% among 290,000; in the data active = inhibition mostly above about 28%, no sharp cut-off; inactive = mostly below about 43%; note: 0% is about no effect
VACV mCherry inh = qHTS for Stage-Specific Inhibitors of Vaccinia Orthopoxvirus: mCherry Reporter Primary qHTS; Vaccinia virus mCherry reporter infection, fluorescence; Potency, µM (series often up to 36.5 µM), for the others: at the highest dose activity change, negative = inhibition, most hits filed as inhibitors; hit rate 0.63% among 310,000; calls by dose curve; tested in A549 cells; note: potency is the fitted concentration of half-maximal effect; % is set by controls: 0 for no effect and ±100 for the full control effect; nearly all actives have a fitted effect of over 35% in size
CHX counter = Cycloheximide Counterscreen for Small Molecule Inhibitors of Shiga Toxin | AID 2314, 2010 | hit rate 12% among 300,000 | cell reporter, cycloheximide protein synthesis inhibition counterscreen | max response, %; in the data active = max response mostly above about 13%, no sharp cut-off; inactive = mostly below about 14%; note: read at 38.3 µM for the half of the compounds with a filed dose; 0% is about no effect
Vaccinia Venus = qHTS for Stage-Specific Inhibitors of Vaccinia Orthopoxvirus: Venus Reporter Primary qHTS | Vaccinia virus Venus reporter expression, fluorescence | Potency, µM (highest dose often 36.5 µM), for inactives: at the top dose activity change, negative = inhibition, most hits filed as inhibitors | hit rate 0.46% among 330,000 | AID 720580, 2013; calls by dose curve; tested in A549 cells; note: potency is the fitted concentration of half-maximal effect; % is set by controls: 0 for no effect and ±100 for the full control effect; nearly all actives have a fitted effect of over 30% in size
LASV entry inh = qHTS for Inhibitors of binding or entry into cells for Lassa Virus; hit rate 1.2% among 300,000; Lassa virus pseudotype entry inhibition, cell reporter; AID 540256, 2011; Potency, µM (doses to about 37.9 µM), without a hit: top-dose activity change, negative = inhibition, most hits filed as inhibitors; calls by dose curve; tested in HEK293 cells; note: potency is the fitted concentration of half-maximal effect; % is set by controls: 0 for no effect and ±100 for the full control effect; nearly all actives have a fitted effect of over 50% in size
An asterisk follows results filed as active; i = inactive; ? = inconclusive; · = not tested or not shown; + = active, no number; [ ] = another dose, or the depositor's remark. The full list was thinned out, with hits kept by preference.

SMILES	Marburg entry inh	Shiga toxin inh	VACV mCherry inh	CHX counter	Vaccinia Venus	LASV entry inh
O=C(Nc1ccccc1N1CCCCC1)c1ccc([N+](=O)[O-])o1	-16.0%	·	12.6µM*	·	?	?
CC(c1ccc(O)cc1)(c1ccc(O)cc1)c1ccc(CCBr)cc1	·	-1.7	?	-5.2	?	·
C=C(COC)C1=CCC(C(=O)OC)(C(=O)OC)[C@@H](C[N+](=O)[O-])c2ccccc21	59.6%[14.2 µM]	·	·	·	·	·
COc1ccc2nc(NNC(=O)c3cc(=O)c4ccccc4o3)sc2c1	·	65.7*	?	43.2*	-17.6%	·
Cc1cc2c(cc3c(SCc4cccc(F)c4)nnc(C)n32)o1	·	·	-19.4%	·	-18.0%	?
COc1ccc(C(=O)Nc2cccc(NC(C)=O)c2)cc1OC	5.2%	-13.6	-22.3%	-2.1	-11.8%	13.1%
COc1ccccc1OCC(=O)NCC(c1ccc(Cl)cc1)N1CCOCC1 (configuration not stated)	?	·	-17.3%	·	-16.7%	1.2%[46.1 µM]
Nc1sccc1C(=O)c1ccc(Cl)cc1	-0.2%	23.5	-1.6%	23.6*	-12.3%	12.1%
Fc1ccc(/C=C\c2nccc3c2[nH]c2ccccc23)cc1	?	45.0	?	13.1	-25.0%	-27.7%[46.1 µM]
O=C1CNC(=S)N1C1CCCCCC1	12.4%[46.1 µM]	-5.0	i	0.8	10.1%	6.9%[46.1 µM]
CN(C)C(=S)SCC(=O)Nc1ccc(Cl)cc1Cl	-0.9%	109.6*	i	23.5*	-8.5%	11.1%
Cc1ccc(NS(=O)(=O)c2ccc(N3CCN(c4ccc(O)cc4)CC3)c([N+](=O)[O-])c2)c(C)c1	2.82µM*	-1.6	-25.2%	-2.3	-24.3%	-63.2%
O=C(Nc1oc2ccccc2c(=O)c1-c1ccc2c(c1)OCO2)c1ccco1	·	·	?	·	-15.8%	·
Nc1ccc2c(c1Cl)C(=O)c1ccc(N)c(Cl)c1C2=O	·	70.0*	-22.4%	33.8*	2.8%	·
O=c1[nH]c(CN(CCc2ccccc2)S(=O)(=O)c2ccc(Cl)cc2)nc2ccccc12	1.3%	+	i	20.8*	-14.8%	1.6%
COc1ccc(-c2nc3ccccc3c(=O)o2)cc1	?	48.4	-0.3%	13.0*	-21.1%	-14.1%[46.1 µM]
CNC(=O)c1ccc(Nc2nnc(C)c3ccccc23)cc1	12.5%	6.7	·	1.3	-13.9%	0.0%
COc1ccc2[nH]cc(/C=C/C(=O)c3ccccc3)c2c1	?	131.0*	?	104.9*	?	?
CCOC(=O)CN1C(=O)[C@]2(OCCC=C[C@@H]2C)c2ccccc21	1.2%[14.2 µM]	·	·	·	·	·
COc1cccc(C(=O)/C=C/Nc2ccc(S(=O)(=O)Nc3cc(OC)nc(OC)n3)cc2)c1	-1.5%[46.1 µM]	69.3*	-5.8%	33.6*	-4.9%	9.5%
COCCCOc1ccnc(CS(=O)c2nc3ccccc3[nH]2)c1C (configuration not stated)	·	47.7*	-5.0%	43.5*	-26.1%	·
COc1ccccc1N1CCN(CCCCN2C(=O)CCC2=O)CC1	·	·	-4.0%	·	-1.1%	·
CC1(C)CC(NC(=O)c2ccc(Cl)c(S(=O)(=O)N(Cc3ccccc3)c3ccccc3)c2)CC(C)(C)N1	8.91µM*	·	-16.9%	·	?	-42.9%
COc1cc2ccccc2cc1C(=O)Nc1ccc(O)cc1	8.9%	62.8*	?	44.4*	?	?
O=C(NCCc1cn2ccsc2n1)C1CCCCC1	·	-4.5	-6.4%	6.8	17.7%	·
O=C(Nc1nnc(-c2ccc(Cl)cc2)o1)Nc1ccccc1F	13.3%[46.1 µM]	34.2*	i	22.1	-4.7%	19.0%

From PubChem BioAssay
